Bst PK mod: Pyruvate Kinase | purified pyruvate kinase, luminescence ATP production; ribose 5-phosphate activator present at AC10 | Potency, µM | 51,000 tested, 1.2% active; in the data active = potency below about 11 µM; inconclusive = mostly about 12 µM to 25 µM;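 the screen sought inhibitors and activators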
GBA mod: Glucocerebrosidase | Lysosomal acid glucosylceramidase (Homo sapiens), P04062 | purified enzyme, resorufin glucoside fluorescence (screen aimed at inhibitors), 20 min | Potency, µM | 48,000 tested, 1.1% active | AID 360, 2006; in the data active = potency below about 15 µM; inconclusive = mostly about 16 µM to 33 µM;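 also: the screen sought inhibitors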
Target sequence (P04062 whole entry, looked up): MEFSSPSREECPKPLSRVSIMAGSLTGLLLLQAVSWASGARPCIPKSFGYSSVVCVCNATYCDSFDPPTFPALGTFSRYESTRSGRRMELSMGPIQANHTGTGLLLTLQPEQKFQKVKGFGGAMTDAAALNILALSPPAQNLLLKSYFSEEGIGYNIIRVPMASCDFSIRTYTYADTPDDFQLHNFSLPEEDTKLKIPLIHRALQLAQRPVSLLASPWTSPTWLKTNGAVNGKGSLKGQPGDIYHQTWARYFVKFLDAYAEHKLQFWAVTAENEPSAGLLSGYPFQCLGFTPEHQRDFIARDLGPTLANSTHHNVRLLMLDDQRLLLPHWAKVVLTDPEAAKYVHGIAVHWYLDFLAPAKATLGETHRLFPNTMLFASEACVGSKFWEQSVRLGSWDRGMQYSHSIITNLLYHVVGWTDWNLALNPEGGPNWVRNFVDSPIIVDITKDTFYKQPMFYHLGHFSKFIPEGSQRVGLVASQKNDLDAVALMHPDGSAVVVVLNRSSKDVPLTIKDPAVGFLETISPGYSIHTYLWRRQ
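Normal human glucocerebrosidase (0.2 nM final) was assayed with resorufin β-D-glucopyranoside (30 uM final) in 50mM citric acid/KH2PO4, 10mM sodium taurocholate, 0.01% tween-20, pH 5.9. Compounds were titrated; fluorescence (Ex 548, Em 600) read after 20 min at RT.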
ERK AVP inh: qHTS Assay for Inhibitors of the ERK Signaling Pathway using a Homogeneous Screening Assay; HEK293-V1b, vasopressin-stimulated pERK AlphaScreen; 72,000 tested, 0.99% active; AID 995, 2007; Potency, µM (top dose mostly 57.5 µM), hits mostly inhibitors; also: nearly all actives have a fitted effect of over 55% in size
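qHTS, compounds titrated on V1b-expressing HEK293 cells. Preincubation 30 min at 37C, vasopressin 25 nM for 5 min, lysis 10 min, bead incubation 5 hr at room temperature.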
Luciferase inh: qHTS Assay for Inhibitors of Firefly Luciferase; Luciferin 4-monooxygenase (Photinus pyralis), P08659; purified firefly luciferase, luminescence, 8 min; Potency, µM (highest dose often 57.1 µM), usual class: inhibitors; 72,000 tested, 2.2% active; also: nearly all actives have a fitted effect of over 40% in size
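Here, luciferase activity is measured as luminescence following an 8 min room-temperature reaction at 10 uM ATP, pH 7.2. Every library sample is titrated.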
Numbers stand for hits; n = inactive; u = inconclusive; x = not tested or not shown; ! = not confirmed by another sample; [ ] = remark or other dose. Compounds with a hit are over-represented: about 3.9% of the library has one in this group of screens. Unless noted, calls follow the shape of the dose curve; as a rule, active = well fitted curve in the direction sought with a large enough effect; inconclusive = small, poorly fitted or top-dose-only effect, or another doubt; inactive = no such curve, though single readings can be large; an effect the other way counts as inactive or inconclusive.

SMILES	Bst PK mod	GBA mod	ERK AVP inh	Luciferase inh
OCCOCCNc1ncnc2c1cnn2-c1ccc(Cl)cc1	11	x	x	10µM
c1c[nH]c(CN2CCN(Cc3ncc[nH]3)CC2)n1	x	x	n[11.5 µM]	n[11.4 µM]
O=C(Nc1ccc2c(c1)OCCO2)c1cncc(Br)c1	n	n	n	10µM
NS(=O)(=O)c1ccc(CCNC(=O)NC2(C(F)(F)F)Oc3ccccc3O2)cc1	n	14	n	n
CC1=CC(=C2C(=O)c3ccccc3C2=O)C=C(C)N1Cc1ccco1	u	n	n	13µM
COc1ccc(OC)c(CCNC(=O)Cn2sc3nc(C)cc(C)c3c2=O)c1	x	x	16µM	10µM
Cc1cc(NS(=O)(=O)c2ccc(NC(=O)c3ccco3)cc2)no1	n	n	n	n
Cc1ccc(Cn2nnc3c(=O)[nH]c(C4CCN(S(=O)(=O)c5cc(C)ccc5C)CC4)nc32)cc1	n	u	u	n
O=C(NCc1cccs1)c1ccc(Cl)s1	n	n	n	n
C[C@H]1CS(=O)(=O)CCN1/N=C\c1ccc([N+](=O)[O-])o1	x	x	n	n
COc1ccc(C2C3=C(N=C4SCC(=O)N42)c2ccccc2CC3)cc1 (centres undefined)	x	n	n	25µM
COC(=O)[C@@H]1CC[C@H](C)[C@@H](c2ccc(C)cc2)N1C(=O)c1ccc(/C=N\O[C@@H](C)CN2CCCc3nc(C)c(C)cc32)cc1	x	x	n[11.5 µM]	n[11.4 µM]
OC1CCCCC1	x	x	n	x
Cc1cc(N2CCOCC2)nc2ccc(Cc3ccc4nc(N5CCOCC5)cc(C)c4c3)cc12	x	x	n[11.5 µM]	n[11.4 µM]
CO[C@@H]1COC(=O)CC=C[C@@H](C)[C@@H]2C=C[C@H](O)[C@@H](COC(=O)[C@H](C)NC(=O)CC=C[C@H]1C)O2	x	x	n[11.5 µM]	n[11.4 µM]
COc1ccc(CNC(=O)CS(=O)Cc2nc(-c3ccccc3C)oc2C)cc1 (centres undefined)	x	x	20µM	n
Cc1ccc(C(=O)Nc2ccc3c(c2)ncn3C)cc1	x	x	n	25µM
COc1ccc2c(c1)c(C(=O)N1CCN(C)CC1)c(C)n2-c1ccccc1	n	12	n	n
CC(C)(C)c1cc(NC(=O)c2cccnc2)no1	n	n	n	n
Cn1cc(-c2nc3cnc(N4CCNCC4)nc3n(Cc3ccc(F)cc3)c2=O)c2ccccc21	x	x	n	n[11.4 µM]
COc1ccc(O[C@H]2C=C[C@@H](c3ccccc3)O[C@H]2COC(=O)CC/C(C)=N\O[C@@H](C)CN2CCCCc3nc(C)c(C)cc32)cc1	x	x	n[11.5 µM]	n[11.4 µM]
C=C(C#N)C(=O)OCC	x	x	n	x
CN(C)c1ccc(NC(=O)CN2CCN(S(=O)(=O)c3cc(Cl)ccc3Cl)CC2)cc1	9.4	u	n	n
CC(C)c1cc(C(=O)Nc2cc(Cl)ccc2O)no1	x	n	n	16µM
O=C(Cc1ccccc1)Nc1ccc(NC(=O)c2ccco2)nc1	n	n	n	n
SMILES	Bst PK mod	GBA mod	ERK AVP inh	Luciferase inh
O=C(CN1C(=O)c2ccccc2S1(=O)=O)NCCSc1ccccc1	n	n	n	n
O=C(CS(=O)(=O)c1ccccc1)c1ccc2c(c1)OCCO2	n	n	n	12.6µM
Cc1cccc(Nc2nnc(SCc3cn4ccsc4n3)s2)c1	n	n	n	31.6µM
O=C(Nc1ccc2sccc2c1)c1ccc(Cl)s1	x	x	x	1.6µM
CCN1CCN(Cc2ccc(NC(=O)Nc3ccccc3)cc2)CC1	x	x	n	13µM
COC(=O)c1cc(-c2ccc(OC)c(OC)c2)on1	x	n	7.9µM	n
O=Nc1c(-c2c(O)[nH]c3ccccc23)[nH]c2ccccc12	x	x	10µM	25µM!
CSCCNC(=O)c1ccc(C(C)(C)C)cc1	u	n	u	13µM
CC(C)(C)N1C(=O)c2ccc(C(=O)Nc3nccs3)cc2C1=O	x	x	u	5µM
Cc1ccc(C)c(N2CCN(C(=O)CCCn3c(=S)[nH]c4cc5c(cc4c3=O)OCO5)CC2)c1	n	15	n	n
CC[C@@H](c1ccccc1)n1c(=O)n2n(c1=O)[C@H]1[C@H](O)[C@H]3O[C@@H]3/C(=N/OCc3ccccc3)[C@@H]1CC2	x	x	n[11.5 µM]	n[11.4 µM]
Oc1ccc(Cc2cc(Cl)cc(Cl)c2O)cc1Cl	x	x	n[11.5 µM]	n[11.4 µM]
CC1Cc2ccccc2N1S(=O)(=O)c1cccc2nsnc12 (centres undefined)	x	n	15.8µM	n
Clc1cccc(-c2nnc(-c3ccccc3)o2)c1	x	x	n	5µM
N#CCCn1c(=O)cnc2cnc(N3CCOCC3)nc21	x	x	6.3µM	n[11.4 µM]
Cc1cc(N2CCN(C)CC2)nc2ccc(NC(=O)c3ccc(Br)o3)cc12	x	2.2	n	n
On1onc2c3cc(-c4ccccc4)nc3ccc21	n	15	25µM	n
CCN1CCN(C(=O)c2cc3c(=O)n4ccccc4nc3n2Cc2ccccc2)CC1	u	n	n	7.9µM
COc1cc2c(cc1OC)[C@H](c1ccccc1)CN(C)CC2	x	x	n	n
Cc1nn(C(=O)c2ccc3c(c2)OCO3)c(N)c1-c1ccccc1	x	x	x	2µM
O=c1oc(-c2cccs2)nc2scc(-c3cccs3)c12	n	n	n	13µM
CCC(C)NC(=O)CCC(=O)Nc1ccc2nc(N3CCOCC3)cc(C)c2c1 (centres undefined)	n	6.1	n	n
O=C(Nc1ccc(Nc2ccccc2)cc1)c1ccco1	n	3	n	13µM
c1ccc(-c2csc3ncn4cnnc4c23)cc1	x	x	6.3µM	n
Cc1c(Cl)cccc1NC(=O)C[C@H]1Sc2ccccc2NC1=O	x	x	u	n[11.4 µM]
SMILES	Bst PK mod	GBA mod	ERK AVP inh	Luciferase inh
COc1ccccc1-c1noc(-c2ccccc2C(=O)Nc2ccccc2)n1	n	n	n	n
COc1cc(NC(=O)c2ccc(NS(=O)(=O)c3c(C)noc3C)cc2)cc(OC)c1	n	11	n	n
O=C(Nc1cccnc1)c1cc(-c2cccs2)on1	n	n	n	n
COc1cc(-c2ccc(N=Nc3ccc4c(S(=O)(=O)O)cc(S(=O)(=O)O)c(N)c4c3O)c(OC)c2)ccc1N=Nc1ccc2c(S(=O)(=O)O)cc(S(=O)(=O)O)c(N)c2c1O	x	x	16µM	n
COc1cccc(Cn2c(=O)c(-c3cccs3)nc3cnc(Nc4ccccc4)nc32)c1	x	x	n	n[11.4 µM]
CSc1nc2[nH]c3c(c2c2nncn12)CC(C)(C)OC3	n	x	x	n
Cc1ccc(-c2nnc(Nc3ccccc3)o2)cc1	0.46	n	u	0.63µM
COCC(=O)O[C@]1(CCN(C)CCCc2nc3ccccc3[nH]2)CCc2cc(F)ccc2[C@@H]1C(C)C	x	x	20µM	n
C[C@@H]1C(=O)O[C@H]2[C@@H](O)[C@@]34[C@H]5C[C@H](C(C)(C)C)[C@@]36[C@H](OC(=O)[C@@H]6O)O[C@@]4(C(=O)O5)[C@@]12O	x	x	x	n[11.4 µM]
CC(=O)N1CN(Cc2ccccn2)Cc2c1sc1c2CCCC1	n	15	n	n
Cc1csc(NC(=O)CCCSc2nc3ccccc3s2)n1	n	n	16µM	n
OCCOCCNc1ncnc2c1cnn2-c1ccccc1	n	x	x	n
CCCn1c(NCc2cccc(OC)c2O)nc2ccccc21	n	n	n	n
Cc1ccc(S(=O)(=O)Nc2cc(C(=O)NCCN3CCCC3)ccc2N2CCCCC2)cc1	u	10.3	n	n
CC(=O)NC(Cc1ccc(F)cc1)C(=O)NC1CCN(c2nnnn2-c2ccccc2)CC1 (centres undefined)	n	5.79	n	n
COc1ccc(CNc2nc(-c3cccnc3)nc3ccccc23)c(OC)c1	x	x	n	n[2.29 µM]
Cc1cccc(CNc2cc(-c3ccccc3C)ncn2)c1	x	x	10µM	n[2.29 µM]
COCCn1c(=O)c(-c2cc(F)cc(F)c2)nc2cnc(Nc3cccc(OC)c3)nc21	x	x	n	n[11.4 µM]
COc1cc(/C=C\c2ccc(OC)cc2OC)cc(OC)c1	x	x	n	n
CC(C)(C)c1ccc(S(=O)(=O)/C=C\C#N)cc1	x	x	32µM	n

Bioassay records deposited in PubChem by National Center for Advancing Translational Sciences (NCATS).
